# Compound activity: PubChem BioAssay, National Center for Advancing Translational Sciences (NCATS)
# Most compounds without a hit are left out; they make up all but 6.2% or so of the library.
# RORg inh = qHTS for inhibitors of ROR gamma transcriptional activity | Potency, µM (top dose mostly 53.6 µM), for the others: at the highest dose activity change, negative = inhibition, usual class: inhibitors | 5.4% of 310,000 active | Drosophila S2 Gal4-RORgamma UAS-luciferase reporter, 20 h; also: nearly all actives have a fitted effect of over 60% in size
# Target sequence (P51450 whole entry, looked up, the tested form may be a part): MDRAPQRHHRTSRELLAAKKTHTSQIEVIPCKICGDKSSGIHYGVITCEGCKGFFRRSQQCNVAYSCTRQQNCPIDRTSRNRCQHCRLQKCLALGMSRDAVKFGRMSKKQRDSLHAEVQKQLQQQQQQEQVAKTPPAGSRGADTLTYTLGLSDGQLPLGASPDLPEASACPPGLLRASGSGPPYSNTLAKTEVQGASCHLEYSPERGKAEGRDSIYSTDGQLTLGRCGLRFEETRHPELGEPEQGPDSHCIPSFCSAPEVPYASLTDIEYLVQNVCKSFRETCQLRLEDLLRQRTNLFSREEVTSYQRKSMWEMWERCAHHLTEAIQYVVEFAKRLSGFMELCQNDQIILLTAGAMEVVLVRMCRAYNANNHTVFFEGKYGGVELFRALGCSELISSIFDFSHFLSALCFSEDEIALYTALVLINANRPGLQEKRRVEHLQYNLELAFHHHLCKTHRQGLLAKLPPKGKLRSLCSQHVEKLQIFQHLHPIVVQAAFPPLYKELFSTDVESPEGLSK
#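 Schneider cells (Drosophila), stable Gal4 DBD–ROR gamma + UAS-luc; 1 hr cmpd preincubation; Cu2+ induction 700 uM final; 20 hr ambient; luminescence.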
# VP16 counter = VP16 counterscreen qHTS for inhibitors of ROR gamma transcriptional activity; 3.5% of 310,000 active; Potency, µM (titrated, usually from 53.6 µM), for the others: at the top dose activity, negative = inhibition, hits mostly inhibitors; AID 2546, 2010; Drosophila S2 Gal4-VP16 UAS-luciferase, luminescence, 20 h;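 also: Gal4-VP16 expression switched on by copper sulfate through the metallothionein promoter; nearly all actives have a fitted effect of over 50% in size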
# KinaseGlo FLuc = Counterscreen for Luciferase (Kinase-Glo TM) Inhibition; Kinase-Glo luciferase, ATP luminescence, 8 min; Luciferin 4-monooxygenase (Photuris pensylvanica), Q27757; Potency, µM (doses to about 38.3 µM), without a hit: top-dose activity change, negative = inhibition, most hits filed as inhibitors; 0.28% of 200,000 active; also: nearly all actives have a fitted effect of over 60% in size
#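 Kinase-Glo luciferase light output from ATP and luciferin was measured with 10 uM ATP, within the enzyme's linear range. Buffer: 50 mM imidazole pH 7.2, 50 mM KCl, 7 mM MgCl2, 0.01% Tween 20, 0.05% BSA; luminescence read after 8 min at ambient temperature.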
# * = called active by the depositor; ? = inconclusive; . = no result shown; [ ] = remark or other dose. Calls follow the shape of the dose curve; as a rule, active = well fitted curve in the direction sought with a large enough effect; inconclusive = small, poorly fitted or top-dose-only effect, or another doubt; inactive = no such curve, though single readings can be large; an effect the other way counts as inactive or inconclusive. % is scaled to controls: 0 for no effect and ±100 for the full control effect; potency is read from the fitted curve at half-maximal effect.
SMILES,RORg inh,VP16 counter,KinaseGlo FLuc
O=C(O)CN1CCN(Cc2ccccc2F)C1=O,-3.9%,-3.4%,2.3%
C[C@@H]1CCCC(CC(=O)O)(CC(=O)O)C1,.,.,-1.8%[7.66 µM]
O=C(CSCc1ccccc1Cl)NNC(=S)Nc1ccccc1,15.8µM*,-6.9%,-1.5%
CN1/C(=C/C=N/n2cnnc2)C(C)(C)c2ccccc21,22.8%,17.8µM*,0.7%
C=CC(=O)c1ccc(CCCCCC)cc1,0.6%,-25.3%,.
O=C(Nc1nnc(-c2ccccc2)o1)NC1CCCCC1,2.51µM*,4.47µM*,11.4%
Cc1cc2n(n1)SC(Nc1ccccc1)N2 (stereo not given),3.16µM*,4.47µM*,-6.6%
CN(C)CCN1C(=O)NC(C)(c2ccc([N+](=O)[O-])cc2)C1=O (stereo not given),-17.5%,-0.4%,0.1%
CC(NC(=O)c1cc(COc2ccc3ncccc3c2)on1)c1ccc(F)cc1 (stereo not given),?,7.08µM*,.
COc1ccc(CN2CCN(C(=O)Cn3ncn4cccc4c3=O)CC2)c(OC)c1OC,41.7%,-16.2%,.
CN(Cc1ccc(-n2cccn2)cc1)C(=O)c1cnn2c1NC(c1ccco1)CC2C(F)(F)F (stereo not given),-9.6%,-15.3%,5.6%
Cc1cccc(C)c1NC(=S)N/N=C/c1ccc(C(=O)O)cc1,-28.6%,-0.9%,.
OC(COc1ccc(CNCc2cccnc2)cc1)CN1CCc2ccccc2C1 (stereo not given),9.1%,1.2%,-1.3%
CCOc1ccc(/C=C2\SC(=S)N(CC(=O)Nc3ccccn3)C2=O)cc1,9.1%,10.7%,.
Cc1ccc(/C=N/n2c(-c3ccc(Cl)cc3)n[nH]c2=S)s1,1.41µM*,-29.8%,-1.7%
COc1cccc(NC(=S)N2CCN(C/C=C/c3ccccc3)CC2)c1,10µM*,?,2.8%
C[C@H](NC(=O)c1nc[nH]c1C(=O)NCc1ccc(CNC(=O)OC(C)(C)C)cc1)C(=O)OC(C)(C)C,?,-11.1%,.
Cc1ccc2nc(NS(=O)(=O)c3cn(C)nc3C)sc2c1,14.1µM*,11.2µM*,.
CCOC(=O)Cc1c(C)nc2c(-c3ccc(Cl)cc3)c(C)[nH]n2c1=O,6.31µM*,6.31µM*,0.3%
COc1ccc(/C=C2\SC(=S)N(CCCC(=O)N3CCN(C)CC3)C2=O)cc1,7.08µM*,?,.
CCOC(=O)C1CCCN(C(=O)/C=C/c2ccc(Cl)cc2)C1 (stereo not given),?,-17.8%,2.9%
CC(CC(=O)c1cccs1)CC(=O)c1cccs1,4.2%,-1.9%,-3.2%
O=C(COc1cccc(Br)c1)N/N=C1\CCCc2ccccc21,-0.9%,-4.5%,-2.3%
CCCC[C@@H]1CNC(=S)N1CCc1cccc(F)c1,1.41µM*,3.98µM*,.
O=C1N/C(=N\N=C\c2cccs2)SC1Cc1ccc(Cl)c(Cl)c1 (stereo not given),0.447µM*,0.708µM*,2.8%
SMILES,RORg inh,VP16 counter,KinaseGlo FLuc
O=C(Nc1ccc(NC(=O)c2ccco2)nc1)c1cccc(F)c1,-6.8%,-9.6%,.
CNC(=S)NN(c1ccccc1)c1ccccc1,17.8µM*,?,-1.4%
CC(=O)Nc1c(N)[nH]c(=O)n(C)c1=O,-2.0%,-3.5%,.
O=[N+]([O-])c1ccc(O)c(C=Nc2ccc3c(c2)OCO3)c1,5.5%,24.6%,.
N=C1S/C(=C\c2ccc(O)cc2)C(=O)N1c1ccc(F)cc1,2.51µM*,2.82µM*,-2.1%
CCOC(=O)Nc1sc2c(c1C#N)CCC(C)C2 (stereo not given),15.1%,4.9%,-1.9%
COc1cc([N+](=O)[O-])ccc1NC(=S)NNC(=O)c1ccc2c(c1)OCO2,-30.0%,-19.3%,.
COc1ccc(-c2nc3c4c(ncn3n2)-c2ccccc2CC42CCCC2)cc1,-5.7%,-13.7%,-0.2%
C/C(=N/NC(=O)c1ccc(Cl)s1)c1cccnc1,12.6µM*,?,.
COc1cccc(-c2nccc(NC3CCNCC3)n2)c1,?,-1.6%,1.2%
Nc1cc(=O)[nH]c(SCc2ccc(Cl)cc2)n1,15.8%,0.9%,-2.1%
O=C(NC(=S)NCC1CCCO1)c1ccccc1 (stereo not given),?,?,-0.4%
C=CCOC(=O)N[C@H](/C(C(=O)OC)=C(\C)NCc1ccccc1)c1cccc(OC)c1,-15.9%,3.0%,0.3%
N#CCCCS(=O)(=O)c1nnnn1-c1ccc(F)cc1Br,?,?,2.3%
Cc1cccc(-n2nc3c(c2NC(=O)c2c(F)cccc2F)CS(=O)(=O)C3)c1C,-39.7%,-4.1%,.
O=c1cc(O)c2ccccc2n1Cc1ccccc1,31.6%,-6.2%[10 µM],3.8%
Cc1ccc(S(=O)(=O)N(C)C)cc1NC(=S)NCCCn1ccnc1,23.7%,2.6%,-3.0%
CCOC(=O)c1ccc(NC(=O)C2COc3ccccc3O2)cc1 (stereo not given),-9.8%[1.91 µM],5.4%,.
